Bioassay records: PubChem, National Center for Advancing Translational Sciences (NCATS)
Rab9 prom act: activates the Rab9 promoter; Huh7 Rab9 promoter-luciferase reporter, luminescence, 24 h; Potency, µM (top dose mostly 9.22 µM), actives largely listed as activators; actives 2.8% (n = 320,000); note: nearly all actives have a fitted effect of over 60% in size
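Luminescence from Amplite-detected luciferase (10 minutes, ambient) reports Rab9 promoter activation. Before that, stable Rab9-luciferase Huh7 cells (1500/well, reduced-serum OP-MEM I plus 10% FBS) were exposed to compound for 24 hours at 37C.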
Luc counter: blocks Kinase-Glo luciferase, a counter-screen artifact; Q27757; Kinase-Glo luciferase, ATP luminescence, 8 min; Potency, µM (doses to about 38.3 µM), usual class: inhibitors; actives 0.28% (n = 200,000); note: nearly all actives have a fitted effect of over 60% in size
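Light output from Kinase-Glo luciferase with luciferin and 10 uM ATP in 50 mM imidazole pH 7.2, KCl, MgCl2, Tween 20, BSA; compound pin-delivered, 8-min ambient incubation, then luminescence read.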
SMN2 splice enh: enhancers of SMN2 splice variant expression. HEK293 SMN2-luciferase splicing reporter, luminescence, 30-36 h. Potency, µM (highest dose often 46.1 µM), hits mostly activators. actives 2.8% (n = 210,000); note: nearly all actives have a fitted effect of over 55% in size
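qHTS luciferase splicing reporter: luminescence rises when SMN2 exon 7 is included in transfected HEK293 cells. Compound exposure lasted 30-36 h at 37C, with 4.5 mM final sodium butyrate as control, followed by a ONE-Glo read.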
FLuc modulator: firefly luciferase modulation, counter-screen for miR-21 project. P08659. purified FLuc, Km substrates, luminescence inhibition. Potency, µM (top dose mostly 57.5 µM), actives largely listed as inhibitors. actives 6.9% (n = 360,000). AID 588342; note: nearly all actives have a fitted effect of over 55% in size
Target sequence (P08659 whole entry, looked up): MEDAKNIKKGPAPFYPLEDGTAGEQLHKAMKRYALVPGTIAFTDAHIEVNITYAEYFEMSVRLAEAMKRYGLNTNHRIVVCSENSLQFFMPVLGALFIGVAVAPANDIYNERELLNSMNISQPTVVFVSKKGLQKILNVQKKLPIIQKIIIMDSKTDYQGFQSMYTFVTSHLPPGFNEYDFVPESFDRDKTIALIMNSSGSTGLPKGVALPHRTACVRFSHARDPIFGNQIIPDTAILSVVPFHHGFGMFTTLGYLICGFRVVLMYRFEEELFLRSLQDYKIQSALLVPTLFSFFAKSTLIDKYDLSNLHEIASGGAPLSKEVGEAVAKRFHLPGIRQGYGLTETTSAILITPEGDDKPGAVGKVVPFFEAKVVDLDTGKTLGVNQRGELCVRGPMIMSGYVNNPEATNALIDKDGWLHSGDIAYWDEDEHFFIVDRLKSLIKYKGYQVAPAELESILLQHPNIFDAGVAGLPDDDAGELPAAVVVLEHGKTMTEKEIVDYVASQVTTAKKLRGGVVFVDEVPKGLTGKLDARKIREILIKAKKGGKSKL
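Purified P. pyralis luciferase, 10 nM final, with Km-level 10 uM D-luciferin and 10 uM ATP in 50 mM Tris acetate pH 7.5, 10 mM Mg acetate, 0.01% Tween-20, 0.05% BSA; 6-point qHTS titration about 60 µM downward; luminescence read.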
ELG1 genotox: inducers of genotoxicity in HEK293T ELG1-luciferase cells. AID 504466. Potency, µM (series often up to 46 µM), hits mostly activators. HEK293T ELG1-luciferase reporter, luminescence, 16 h. actives 1.3% (n = 330,000); note: nearly all actives have a fitted effect of over 60% in size
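Screening used a luciferase reporter fused to human ELG1 in HEK293T cells. Luminescence was read on a CCD plate imager after 16 hr exposure and 30 min ONE-Glo incubation.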
NPC1 promoter act: activators of NPC1 promoter; Huh7 NPC1 promoter luciferase reporter, 24 h; Potency, µM (highest dose often 9.22 µM), hits mostly activators; actives 2.4% (n = 320,000); AID 485313; note: nearly all actives have a fitted effect of over 60% in size
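Compounds in DMSO were transferred onto Huh7 NPC1-luciferase reporter cells pre-incubated 2 h; after 24 h at 37 °C, Amplite reagent was dispensed and luminescence recorded 10 min later.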
Hits are given with their value; . = inactive; ? = inconclusive; / = no result shown; [ ] = remark or other dose. Rows were chosen to be rich in hits. Some 7.3% of all compounds tested hit in one or more screens of this group. Calls come from the whole dose curve; as a rule, active = well fitted curve in the direction sought with a large enough effect; inconclusive = small, poorly fitted or top-dose-only effect, or another doubt; inactive = no such curve, though single readings can be large; an effect the other way counts as inactive or inconclusive.

SMILES | Rab9 prom act | Luc counter | SMN2 splice enh | FLuc modulator | ELG1 genotox | NPC1 promoter act
COC(=O)c1cc(-c2ccc(Cl)cc2)n[nH]1 | . | . | / | ? | . | .
Cc1cccc(N2CCN(C(=O)c3nn(C)c4c3CSc3ccccc3-4)CC2C)c1 (stereo not drawn) | / | / | / | . | / | /
Cc1ccc(CSc2nc3cccnc3n2Cc2ccc(C(=O)NCc3ccco3)cc2)cc1 | / | / | / | 0.6µM | / | /
COCCNC(=O)Cn1nc(N2CCN(c3ccccc3OC)CC2)ccc1=O | / | / | / | . | / | /
Cc1ccc(C(=O)Oc2ccc3c(c2)ncn3C)cc1 | . | . | / | 3.01µM | . | .
COc1cccc(OC)c1C(=O)NC(=S)Nc1ccc2c(c1)OCCO2 | . | . | . | 21.3µM | ? | .
Cc1c(CC(C)(C)C(=O)O)n(Cc2ccc(Cl)cc2)c2ccc(F)cc12 | / | . | / | / | / | /
CSc1ccccc1C(=O)NC1CCCCCC1 | . | . | . | . | . | .
CCn1cc(SCC(=O)N2CCOCC2)c2ccccc21 | ? | . | ? | ? | 18µM | ?
COc1ccc(CNC(=O)c2ccc(-c3nc(CSc4ccccc4)c(C)o3)cc2)cc1OC | / | / | / | . | / | /
Cc1ccc(Cn2nc(C)c(NC(=O)c3nn(C)cc3Cl)c2C)cc1 | . | . | . | . | . | .
COc1ccc(/C=C2\SC(=O)N(CCC(=O)N3CCN(C)CC3)C2=O)cc1 | . | / | / | 19µM | . | .
Cc1ccc(SC[C@H](CC(C)C)N2CCN(CCc3ccccc3)CCC2=O)cc1 | . | / | / | 17µM | . | .
CC(=O)Nc1ccc(SCC(=O)Nc2ccccc2-c2ccccc2)cc1 | . | . | . | . | . | .
Cc1ccc(C(=O)NC2CCC(C)CC2)s1 (stereo not drawn) | 0.4µM | / | / | ? | ? | 0.89µM
Cc1nc(-c2ccc(C(=O)Nc3cccc(Br)c3)cc2)cs1 | ? | ? | 10µM | 1.1µM | ? | ?
C[C@H]1[C@H](C)CC[C@]2(C(=O)O)CC[C@]3(C)C(=CC[C@H]4[C@]3(C)C[C@@H](O)C3[C@](C)(CO)[C@H](O)[C@@H](O)C[C@]34C)[C@H]12 (stereo partly drawn) | / | .[7.66 µM] | .[9.22 µM] | / | / | /
Cc1ccccc1Cn1c(C)c(CNCCCc2ccccc2)c(C(=O)O)c1C | / | / | . | . | / | /
C=Cn1c(C(=O)O)ccc1-c1ccc(CC)cc1 | . | / | / | 21µM | . | .
COc1cc2cc(CNc3ccccc3)c(=O)n(CC(=O)Nc3cc(C)cc(C)c3)c2cc1OC | / | / | / | . | / | /
O=C(C1=C[C@H](c2ccc(Br)cc2)C[C@H](OCCCCO)O1)N1CCOCC1 | 0.02µM | / | / | . | . | 0.025µM
COc1ccc(/C=C/C(=O)c2cc3c(cc2N)OCO3)cc1 | ? | ? | ? | 2.13µM | ? | ?
O=C(NC(=S)Nc1ccc2oc(=O)ccc2c1)c1ccccc1F | . | / | / | . | . | .
Cc1ccc(-c2nn(-c3ccccc3)cc2CN(C)C(=O)CCC(=O)O)cc1C | . | . | . | 19µM | . | .
CC(C)c1ccc(NC(=O)c2cc3c(=O)oc4ccccc4c3s2)cc1 | / | / | . | . | / | /
SMILES | Rab9 prom act | Luc counter | SMN2 splice enh | FLuc modulator | ELG1 genotox | NPC1 promoter act
O=C1NN(c2cccc(Br)c2)C(=O)/C1=C\c1ccccc1 | .[1.84 µM] | / | / | ? | . | .
O=C(c1ccncc1)c1ccc(NC(=O)c2cccs2)cc1 | . | . | . | ? | . | .
O=C(Nc1nc(-c2ccccc2)cs1)c1ccco1 | ? | / | / | 15µM | . | ?
Cc1cc(C)n2c(Br)c(CSc3nc4ccccc4s3)nc2n1 | ? | . | 11µM | ? | ? | ?
CC(=O)c1ccc(NC(=O)c2noc3c2CCCCC3)cc1 | 2µM | . | 8.9µM | 7.6µM | 2.9µM | 1.1µM
Cc1ccc(CCNC(=O)CN(c2ccc(C(C)C)cc2)S(=O)(=O)c2c(C)nn(C)c2C)cc1 | / | / | . | . | / | /
Cc1ccc(C(C)C)c(OCCCn2c(=O)oc3ccc(C)cc32)c1 | / | / | . | . | / | /
COc1ccccc1CNC(=O)c1ccc(N2CCCC2)c(NC(=O)NCc2ccccc2)c1 | / | / | / | . | / | /
Cc1cccc(-c2noc(-c3c(C)noc3C)n2)c1 | 3.16µM | / | / | ? | . | 1.58µM
